# Results reported in PubChem BioAssay (NCATS).
# Inconclusive results are not listed. A number with no mark means an inactive call. The source made the active and inactive calls. Calls come from the whole dose curve.
# Target: Atrial natriuretic peptide receptor 1 (Homo sapiens) (UniProt P16066)
# Experiment: Natriuretic polypeptide receptor (hNpr1) antagonism - Pilot CMLD screen (AID 1347052)
# Conditions: HEK293 hNpr1 GloSensor cGMP luminescence, ANP-stimulated; series mostly up to 9.22 µM; activity change, negative = inhibition: at the top concentration
# Method: In order to identify small molecular compounds that inhibit the hNpr1 receptor we developed a high-throughput assay to measure inhibition of the guanylate cyclase activity of the receptor. cGMP production was measured using a circular permutated Firefly luciferase (FLuc) enzyme functionally linked to the cGMP binding domain of human phosphodiesterase 5 (GloSensor technology pGS-40F, (Fan, F. et al. 2008). The cGMP-sensor was expressed in human embryonic kidney 293 (HEK-293) cells and FLuc activity was measured after stimulation with hNrp agonist peptide. hNrp agonists activates the receptor's associated guanylyl cyclase (GC) domain producing cGMP which then binds to the GloSensor resulting in FLuc activation, the enzymatic activity of which can be measured as bioluminescence with addition of luciferin substrate.
# This assay was initially piloted by testing with a small library of specialty compounds.
# PROTOCOL TABLES (as described by Inglese J, Shamu CE and Guy RK. 2007)
# SEQUENCE No. (e.g., 1, 2, 3, etc.); […] (e.g., Cells, Incubation, Reagent, etc.); VALUE and DESCRIPTION.
# 1. Cells. Seed 1500 HEK293 cGMP-sensor cells expressing hNpr1 per well in 4uL into Greiner 1536-well white/solid bottom high base, tissue culture-treated plates.
# 2. Incubation. Incubate plated cells at 37C in 5% CO2, 95% RH overnight.
# 3. Reagent. Add 1uL per well GloSensor reagent from Promega (2% final concentration) or CO2 independent media vehicle control to respective columns of Greiner 1536-well plates.
# 4. Incubation. Incubate plated cells at room temperature for 2 h, protect from light.
# 5. Compounds. Library compounds and A-71915 control added at 23 nL per well, transferred by Pin Tool.
# 6. Incubation. Incubate plated cells for 30 min. at room temperature, protect from light.
# 7. Detector. GloSensor baseline pre-read luminescence measured using CCD-based camera (Viewlux).
# 8. Compound. Add 1uL of hNppA peptide to 0.1 nM final concentration to stimulate hNpr1 or CO2 independent media as vehicle control.
# 9. Incubation. Incubate treated cells at room temperature for 20 min., protect from light.
# 10. Detector. GloSensor post-hNppA luminescence measured using CCD-based camera (Viewlux).
# NOTES (numbers refer to Sequence numbers above)
# 1. HEK293 cells expressing hNpr1 and GIP/pGS-40F grown to 85-95% confluence (48-72 h) in T175 culture flasks (CO2 independent media supplemented with 10% FBS, 1% Pen/Strep antibiotics and 1 ug/mL puromycin). Trypsinize and harvest cells from T175 culture flasks and filter through 40 um cell strainer. Cells counted with Invitrogen Countess (30,000,000 - 50,000,000 cells/flask). Cells diluted to a final concentration of 375 cells/uL in CO2 independent media and a Millipore multidrop used to dispense 1500 cells per well (4uL/well) into 13 1536-well Greiner White/Solid bottom, high base tissue-culture treated (TC) plates and one Aurora 1536-well Black/Clear bottom, low base, TC plate (for visual inspection of cell health throughout the duration of the assay).
# 2. Cells incubated overnight at ambient temperature, 24 h. at 37C in 95% RH incubator protected from light, covered with metal lid with gas-exchange holes.
# 3. Prepare GloSensor Reagent (Promega): Reconstitute GloSensor luciferase substrate by adding 8.2mL Hepes buffer to 250mg substrate, mix well, protect from light and stored at -80C. Prepare a fresh 12% GloSensor solution in CO2 independent supplemented plating media (see above). Mix well and store at ambient temperature, protected from light. 1uL 12% GloSensor Luciferase Reagent added (2% final concentration) to respective columns of 13 x 1536-well Greiner plate with BioRaptr, 1uL CO2 independent plating media added to respective columns as vehicle control with BioRaptr.
# 4. Cells incubated for 2 h. at ambient temperature, protected from light with metal lid with gas-exchange holes.
# 5. A-71915 stock solution prepared (10 mM in DMSO). […]
# % is set by controls: 0 for no effect and ±100 for the full control effect.
# Atrial natriuretic peptide receptor 1 (Homo sapiens), sequence (P16066 whole entry, looked up): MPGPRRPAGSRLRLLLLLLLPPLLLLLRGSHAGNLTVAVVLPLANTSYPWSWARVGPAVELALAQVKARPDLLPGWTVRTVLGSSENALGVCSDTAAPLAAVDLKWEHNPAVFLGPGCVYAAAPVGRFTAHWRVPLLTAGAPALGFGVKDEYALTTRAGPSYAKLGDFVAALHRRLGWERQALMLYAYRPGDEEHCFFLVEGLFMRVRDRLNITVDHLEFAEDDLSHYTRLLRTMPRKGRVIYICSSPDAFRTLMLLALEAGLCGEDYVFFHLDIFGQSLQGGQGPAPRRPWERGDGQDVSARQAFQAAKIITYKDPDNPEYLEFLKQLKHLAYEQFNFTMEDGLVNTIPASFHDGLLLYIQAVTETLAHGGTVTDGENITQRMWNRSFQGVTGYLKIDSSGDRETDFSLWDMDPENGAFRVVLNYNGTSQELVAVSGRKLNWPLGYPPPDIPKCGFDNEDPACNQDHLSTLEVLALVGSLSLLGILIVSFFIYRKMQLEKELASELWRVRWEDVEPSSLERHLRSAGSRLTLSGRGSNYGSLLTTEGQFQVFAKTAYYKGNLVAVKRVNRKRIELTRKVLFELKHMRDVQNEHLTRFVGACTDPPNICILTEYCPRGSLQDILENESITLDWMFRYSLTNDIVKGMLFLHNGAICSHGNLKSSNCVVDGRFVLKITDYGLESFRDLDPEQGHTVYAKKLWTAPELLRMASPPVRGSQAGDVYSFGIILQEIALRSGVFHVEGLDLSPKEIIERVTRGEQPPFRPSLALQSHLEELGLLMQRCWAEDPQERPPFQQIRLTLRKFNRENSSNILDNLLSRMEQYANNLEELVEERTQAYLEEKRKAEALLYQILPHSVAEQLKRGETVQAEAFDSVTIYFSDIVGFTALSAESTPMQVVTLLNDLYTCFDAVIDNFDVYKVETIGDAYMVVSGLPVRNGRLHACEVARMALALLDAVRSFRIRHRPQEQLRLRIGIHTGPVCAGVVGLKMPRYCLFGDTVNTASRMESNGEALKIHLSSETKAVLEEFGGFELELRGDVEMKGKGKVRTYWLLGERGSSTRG
Compound,"activity change, negative = inhibition [%]",outcome
CC(=O)[C@]12C[C@@H]3CCCN(C(=O)N[C@@H]1c1ccccc1)[C@@H]32,11,
COC(=O)C1=C2CCO[C@@H]2[C@H]2[C@@H](C)[C@H](OC)c3ccccc3[C@H]12,6.08,
COC(=O)C1=C2CCO[C@H]2[C@@H]2[C@@H](C)[C@H](OC)c3ccccc3[C@@H]12,5.43,
COC(=O)[C@@]1(C=C2c3ccc(F)cc3[C@@H](OC)[C@@H]2C)[C@@H]2Oc3ccccc3[C@@H]21,-1.81,
CC(=O)[C@@]12C3[C@@H](CCN3C(=O)N[C@H]1c1ccccc1)[C@H]2c1ccccc1 (some centres not stated),-1.85,
CO[C@@H]1c2ccccc2[C@H]2C(C(=O)O)c3c(n(C)c4ccccc34)[C@H]2[C@H]1C (some centres not stated),4.08,
CC(=O)[C@]12C[C@]3(C)CCCN(C(=O)N[C@@H]1c1ccccc1)C32 (some centres not stated),1.58,
CCOC(=O)[C@@]12C3[C@@H](CCN3C(=O)N[C@@H]1c1ccccc1)[C@@H]2C (some centres not stated),-4.02,
C=C1[C@@H]2CCN3C(=O)N[C@@H](c4ccccc4)[C@@]1(C(=O)OCC)C23 (some centres not stated),4.52,
COC(=O)C12CC3=CCC4C(=O)N(c5ccccc5)C(=O)C4C3Cc3ccccc3[C@H]1CNC2=O (some centres not stated),0.726,
COC(=O)C1=NN=C(C(=O)OC)[C@@]2(C)c3ccccc3NC12 (some centres not stated),2.71,
COC(=O)[C@@H]1[C@@H](c2ccccc2)[C@H]2C(=O)c3c(OC)cc(OC)cc3O[C@@]12c1ccc(OC)cc1,-3.17,
COC(=O)[C@@]1(C=C[C@@H](C)[C@H](OC)c2ccccc2Br)[C@@H]2Oc3ccccc3[C@@H]21,-4.33,
COC(=O)[C@@]1(C=C2c3ccccc3[C@@H](OC)[C@@H]2C)[C@@H]2Oc3ccccc3[C@@H]21,1.74,
COC(=O)[C@]12C[C@@H]3CCN(C(=O)N[C@@H]1c1ccccc1)[C@@]32C,5.98,
CCOC(=O)[C@]12C[C@@H]3CCN(C(=O)N(C(C)=O)[C@@H]1c1ccccc1)[C@@H]32,-1.1,

Compound,"activity change, negative = inhibition [%]",outcome
COC(=O)C1(C)C2CC(C)C(c3ccccc32)N1C(=O)C(F)(F)F (configuration not stated),-0.416,
CCOC(=O)[C@@]12[C@@H]3[C@@H](CCN3C(=O)N[C@H]1c1ccccc1)C2(C)C,5.81,
CCOC(=O)[C@]12C[C@@H]3OCCN(C(=O)N[C@@H]1c1ccccc1)[C@@H]32,-13.6,
COC(=O)C1=C[C@H]([C@@H](C)[C@H](OC)c2ccccc2Br)[C@H]2[C@H]1c1ccccc1N2C,,inactive
CCOC(=O)[C@]12C[C@]3(C)CCN(C(=O)N[C@@H]1c1ccccc1)[C@@H]32,-2.89,
COC(=O)C1=C2CCCO[C@H]2[C@@H]2[C@@H](C)[C@H](OC)c3ccccc3[C@@H]12,3.84,
COC(=O)C1C2CC(C)C(c3ccccc32)N1C(=O)C(F)(F)F (configuration not stated),7.86,
CC(=O)[C@]12[C@H](c3ccccc3)[C@@H]3CCN(C(=O)N[C@H]1c1ccccc1)[C@@]32C,-0.0551,
COC(=O)C1c2c(n(C)c3ccccc23)[C@H]2[C@@H](C)[C@H](OC)c3ccccc3[C@@H]12 (some centres not stated),-3.06,
CCOC(=O)[C@]12C[C@]3(C)CCCN(C(=O)N[C@@H]1c1ccccc1)[C@@H]32,2.46,
C=C(C)C(=O)CP(=O)(OCC)OCC,6.53,
CC(=O)[C@]12C[C@@H]3CCN(C(=O)N[C@@H]1c1ccccc1)[C@@]32C,0.381,
COC(=O)[C@@]12Cc3ccccc3[C@H]1C[C@H](C)[C@@H](C)N2C(=O)C(F)(F)F,2.7,
COC(=O)[C@@]1(C=C2c3ccc(F)cc3[C@@H](OC)[C@@H]2C)[C@@H]2c3ccccc3O[C@@H]21,-0.0022,
CCOC(=O)[C@]12C[C@]3(OC)CCN(C(=O)N[C@@H]1c1ccccc1)[C@@H]32,3.76,
CCC[C@]12CCN3C(=O)N[C@@H](c4ccccc4)[C@](C(=O)OCC)(C1)[C@H]32,4.07,
